Screening data: PubChem BioAssay, several laboratories
INS promoter inh: TRM-6 insulin promoter activity inhibition. TRM-6 cells (human fetal islet line), insulin promoter-eGFP reporter, imaging; reporter expression induced with tamoxifen. actives 0.9% (n = 130,000). inhibition, % at 2 µM. AID 1273;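 active means inhibition above the mean plus 3 SD, with well images judged a real hit on visual review, cut at about 60% in these data, passing the limit was not always enough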
Autophagy HCS: autophagy modulation, high-content screen | MEF GFP-LC3 puncta imaging; test concentration mostly 10 µM | actives 0.98% (n = 190,000) | AID 463193 | calls only at 10 µM (by protocol);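 active means percentage of spot-positive cells more than 3 SD above its plate mean, without a fluorescence outlier flag or 80% toxicity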;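 further: spot-positive cell cutoff set from DMSO-treated cells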
Insulin prom up: MIN6 insulin promoter up-regulation. MIN6 insulin promoter-GFP reporter, high-content imaging; stronger effect = higher value. z-score at 5 µM. actives 0.3% (n = 190,000);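 active means z-score above 3 at 5 µM with at least 500 cells counted in the well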
Efa HMGR inh: E. faecalis class II HMG-CoA reductase inhibition. purified E. faecalis HMGR, NADPH absorbance 340 nm kinetic. inhibition, % at 10 µM. actives 0.41% (n = 190,000);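 active means inhibition above a set limit, the median over all tested compounds plus 3 SD, cut at about 9.5% in these data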;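 further: enzyme runs in reverse so mevalonate oxidation gives rising NADPH absorbance; 0% = complete reaction with DMSO and 100% = background rate lacking mevalonate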
Numbers without * were called inactive; i = inactive; ? = inconclusive; . = no result given; + = active, no number. A selection: hits, their analogues and other compounds. The true share with any hit is near 1.9%.

SMILES	INS promoter inh	Autophagy HCS	Insulin prom up	Efa HMGR inh
CC(=O)c1cn(C)c(=O)[nH]c1=O	.	i	0.14	-6
CCOC(=O)c1cc(CC)sc1NC(=O)c1ccc(N2CCOCC2)c([N+](=O)[O-])c1	.	i	-0.55	-2
O=C(Cn1nnc(-c2ccccc2)n1)NNC(=O)c1ccco1	.	i	-0.2	4
COc1ccc(O)c(/C=N/NC(=S)Nc2cccc(S(=O)(=O)N(C)C)c2)c1	30	+	-0.26	-4
Cc1ccc(NC(=O)CNc2ccc(OC(C)C)cc2)c(C)c1	75*	i	.	-4
COc1cc(/C=N/NC(=O)c2ccc(-n3cccc3)cc2)ccc1O	71*	i	-0.11	-7
COc1ccc(C(=O)Nn2c(SCC(=O)N3CCC(C)CC3)nc3ccccc3c2=O)cc1	11	i	.	-1
COc1ccccc1NC(=O)Nc1c(C)n(C)n(-c2ccccc2)c1=O	100*	i	0.29	0
CCc1ccc(C2(O)CC(C(F)(F)F)=NN2C(=O)Cc2ccc([N+](=O)[O-])cc2)cc1 (configuration not stated)	-55	i	.	-2
CCOc1cc(NC(=O)c2ccco2)c(OCC)cc1NC(=O)COc1ccccc1C	-71	+	.	.
C/C(=N\Nc1ccc2nncn2n1)c1ccc(Cl)s1	.	.	0.73	.
O=C(C[n+]1ccccc1)Nc1ccc(Oc2ccccc2)cc1	.	i	0.12	-4
Nc1c(C(=O)NCc2ccccc2)c2nc3ccccc3nc2n1CCCN1CCOCC1	-43	+	-1.6	0
CC(C)OC(=O)/C(=C\c1cccnc1)NC(=O)c1ccccc1	.	+	-0.08	0
CCOc1ccccc1NC(=O)CCSc1nc2n[nH]c(C)c2c(=N)n1-c1ccccc1Cl	26	+	-0.83	-1
CC(C)=CCC/C(C)=C/CCC(C)NCCN1CCNCC1 (configuration not stated)	.	+	-1.1	-2
COc1ccc(OCCOC(=O)c2nc3nccc(C)n3n2)cc1	.	i	-0.45	2
O=C(Cn1c2ccccc2c(=O)c2ccccc21)N/N=C/c1cc([N+](=O)[O-])ccc1N1CCCCC1	.	+	-0.53	0
NC(CCCCCP(=O)(c1ccccc1)c1ccccc1)C(=O)O (configuration not stated)	.	.	-0.67	.
COC(=O)c1sc2cc([N+](=O)[O-])cc(SCC(C)C)c2c1N	i	+	?	1
Cc1ccc2c(Cl)c(C)c(N3CCCCC3)nc2n1	83*	i	-0.72	-2
COc1ccccc1NC(=O)CSc1nnc(-c2ccc(NC(C)=O)cc2)n1C	0	+	0.8	1
O=C(c1cc([N+](=O)[O-])ccc1N1CCCCC1)N1CCCC1	45	i	0.58	-6
COc1ccc(-n2c(C)c(C(C)=O)c(C(C)=O)c2C)cc1	.	i	-0.31	0
O=C(/C=C/c1ccccc1)CC(O)(c1ccccc1)C(F)(F)F (configuration not stated)	50	i	0.33	4
SMILES	INS promoter inh	Autophagy HCS	Insulin prom up	Efa HMGR inh
COc1ccc(NC(=O)COC(=O)c2ccc([N+](=O)[O-])o2)cc1Cl	.	i	0.14	-3
COc1ccc(-c2cc(C(F)(F)F)c(C#N)c(SCC(=O)Nc3ccccc3C#N)n2)cc1	-46	+	0.35	-2
CCOC1=NN(c2ncc(C(F)(F)F)cc2Cl)C(=O)/C1=C/N(C)C	38	i	0.67	-11
CCCC(=O)NCCc1cc2cc(C)c(C)cc2[nH]c1=O	86*	i	0.12	-4
C=CCN(CC=C)S(=O)(=O)c1ccc(C(=O)Nc2nnc(COC)o2)cc1	.	+	0.1	-2
COC(c1ccccc1)c1nnc(CCC(=O)NCc2ccc3ncccc3c2)o1 (configuration not stated)	.	i	.	-1
c1ccc2c(c1)[nH]c1c(N3CCSCC3)ncnc12	94*	i	.	1
COc1ccc(N2C(=O)C(CC(N)=O)N(NC(=O)c3cccc(OC)c3)C2=S)cc1 (configuration not stated)	0	i	0.29	-1
Nc1ccc(C(=O)N/N=C\C=C\c2ccc([N+](=O)[O-])cc2)cc1	.	+	-0.7	-12
O=C(CCn1c(=O)oc2ccccc21)N1CCCCCC1	45	i	0.16	0
O=C(NCCCc1ccccc1)N1CCOCC1	.	i	1.6	-1
O=C(CSc1nnc(NC(=O)C2CC2)s1)NCc1ccco1	26	i	0.32	-7
O=S(=O)(NCCc1cn2ccccc2n1)c1ccc2c(c1)CCCC2	-198	i	-0.08	-4
CCC1(CC)NC(=O)NC1=O	91*	i	-0.4	-5
CCCc1cc(=O)[nH]c(SCC(=O)NCCCC(=O)OCC)n1	-11	i	3.1*	-3
CC(=O)NC(CC(=O)Nc1cccc(S(=O)(=O)N2CCCCC2)c1)c1ccccc1 (configuration not stated)	22	i	-0.62	3
Cc1ccc(C)c(N2CCN(Cc3nnnn3C3CCCCC3)CC2)c1	19	i	0.58	0
